Source: PubChem
Lassa entry inh = Lassa virus entry inhibition | Potency, µM (highest dose often 37.9 µM), inactives show at the highest dose activity change, negative = inhibition, most hits filed as inhibitors | Lassa virus pseudotype entry inhibition, cell reporter | AID 540256 | actives 1.2% (n = 300,000); calls by dose curve; tested in HEK293 cells; also: potency is read from the fitted curve at half-maximal effect; nearly all actives have a fitted effect of over 50% in size
HCV inh = HCV inhibition | Huh7.5.1 HCVcc-Cre infection, luciferase reporter, 44 h | Potency, µM (highest dose often 41.8 µM), for the others: top-dose activity change, negative = inhibition, most hits filed as inhibitors | actives 3.4% (n = 340,000) | AID 651820; also: potency is read from the fitted curve at half-maximal effect
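Antiviral activity was scored by luciferase reporter output from cells infected with HCVcc-Cre (~0.5 moi) in presence of compound, 44 h infection period, cells seeded 1,000/well 4 h prior.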
HCMV antiviral = human cytomegalovirus inhibition; HFF cells, HCMV-luciferase reporter, 72 h; stronger effect = lower value; activity change, negative = inhibition, % at 57.5 µM; actives 4.5% (n = 410,000); in the data active = activity change below about -60%; inconclusive = no clear call, values can overlap the other calls; inactive = above about -39%
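Two compound doses tested in HFFs infected with HCMV-luciferase, MOI 1 PFU/cell, 72 h at 37C. Lysate luminescence read with OneGlo; data normalized against buffer-only and 10uM Salinomycin inhibitor controls.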
Pf growth 96h = inhibits malaria parasite growth, 96 h | P. falciparum luciferase reporter growth, 96 h | Potency, µM (top dose mostly 28.7 µM), for inactives: at the top dose activity change, negative = inhibition, usual class: inhibitors | actives 6.9% (n = 320,000); also: potency is read from the fitted curve at half-maximal effect
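Cell-based qHTS: luciferase-tagged P. falciparum in erythrocytes (2% hematocrit, 0.05% parasitemia final) incubated with compounds for 96 hours, 37 C, 5% CO2; luciferase detection reagent then added and luminescence measured.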
Marburg entry inh = blocks Marburg virus binding to or entry into cells. Potency, µM (series often up to 37.8 µM), for inactives: at the highest dose activity change, negative = inhibition, hits mostly inhibitors. Marburg virus pseudotyped entry inhibition, cell reporter. actives 1.8% (n = 300,000); calls by dose curve; tested in HEK293 cells; also: potency is read from the fitted curve at half-maximal effect
Pf growth 48h = inhibits P. falciparum growth in the first generation, 48 h; actives 5.9% (n = 310,000); P. falciparum luciferase growth in erythrocytes, 48 h; Potency, µM (titrated, usually from 28.7 µM), without a hit: top-dose activity change, negative = inhibition, most hits filed as inhibitors; also: potency is read from the fitted curve at half-maximal effect
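Here the parasites carry a stable luciferase gene and grow inside erythrocytes in Albumax-based RPMI medium with compound for one erythrocytic cycle. Activity is scored as loss of luminescent signal.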
An asterisk follows results filed as active; ? = inconclusive; · = no result given; [ ] = another dose, or the depositor's remark. Hits are enriched below; roughly 14% of the tested compounds scored in any of these assays. Unless noted, calls follow the shape of the dose curve; as a rule, active = well fitted inhibition curve with a large enough effect; inconclusive = small, poorly fitted or top-dose-only effect, or another doubt; inactive = no such curve, though single readings can be large or run the other way. % is scaled to controls: 0 for no effect and ±100 for the full control effect.

SMILES	Lassa entry inh	HCV inh	HCMV antiviral	Pf growth 96h	Marburg entry inh	Pf growth 48h
CCOC(=O)c1cccc(NC(=O)CCn2c(=O)oc3ccccc32)c1	?	-27%	?	-27%	?	?
CC1(C)COCN1S(=O)(=O)c1ccc(C(=O)Nc2nnc(-c3ccc(Cl)s3)o2)cc1	?	2µM*	·	-17%	6.3µM*	4.1µM*
S=c1[nH]nc(COc2ccccc2)n1/N=C/C=C/c1ccccc1	?	14%	-20	19%	33%	6%
Cc1cc(=O)n(Cc2cccc(Cl)c2)c2c1c(C)nn2-c1ccccc1	-4%[46.1 µM]	·	16	·	·	·
CCCCCCCCn1c(=O)c(C(=O)OC)c(N)c2ccccc21	?	13µM*	-64*	?	?	15µM*
COc1ccc(OC)c(CN2CCN(C(=O)[C@@H](NC(=O)c3cccc(C)c3)C(C)C)CC2)c1	?	?	-10	?	?	10µM*
COc1ccc(-c2[nH]ncc2-c2ccc(Cl)cc2)c(O)c1	-28%	20%	-65*	4.1µM*	5%	12µM*
COc1cc(CNc2nc3ccccc3n2Cc2ccccc2)ccc1O	·	·	-10	·	·	·
NC(=S)NN=Cc1cc(-c2cccc(N)c2)ccn1	·	·	-100*	·	·	·
CCCCNC(=O)CSc1nc2ccccc2nc1Cc1ccc(Cl)cc1	17%[46.1 µM]	·	3	·	·	·
Clc1ccc(-c2nn3c(-c4ccccc4)nnc3s2)cc1	17%	1%	-27	?	?	44%
CO[C@H]1[C@@H](OC(N)=O)[C@H](O)[C@@H](Oc2ccc3c(O)c(NC(=O)c4ccc(O)c(CC=C(C)C)c4)c(=O)oc3c2C)OC1(C)C	·	·	·	-4%[12.8 µM]	·	-6%[12.8 µM]
O=C1N=C(N2CCc3ccccc3C2)S/C1=C\c1cccc(O)c1	21µM*	4%	8	?	24%	-19%
COc1ccc(Nc2nccc3[nH]c(-c4cccc(F)c4)cc23)cc1OC	·	·	-36	·	·	·
Nc1ccc(Sc2ccc([N+](=O)[O-])cc2)cc1	2%	17%	?	12µM*	0%[46.1 µM]	-13%
Cc1cccc(C)c1NC(=O)CN1CCN(C(=O)CNC(=O)c2ccc(N3CCCC3=O)cc2)CC1	·	14%	-20	?	·	?
Cn1nc(C(F)(F)F)c2cc(C(=O)Nc3ccc(F)cc3)sc21	-2%	?	-18	?	-22%[46.1 µM]	?
O=S1(=O)N=C(N/N=C/c2cccs2)c2ccccc21	?	1%	-17	13µM*	-31%[46.1 µM]	?
Cc1c(C(=O)Nc2cccnc2)oc2ccc(Br)cc12	?	?	51	15%	5µM*	31%
Cn1c(=O)n(C)c2cc(CNCc3ccc(F)cc3)ccc21	3%[46.1 µM]	·	7	·	2%[46.1 µM]	·
CN1CCN(C(=O)c2ccccc2NS(=O)(=O)c2ccc(F)cc2)CC1	·	7%	0	31%	·	13%
CC(C)c1ccc(/C=C(\C#N)c2nc(-c3ccc(O)cc3)cs2)cc1	5%[46.1 µM]	·	-87*	·	·	·
COc1cccc(OC)c1C(=O)NC(=S)Nc1cccc(NC(=O)c2ccco2)c1	13%	15%	-61*	-4%	?	-19%
COc1ccccc1N1CCN(c2nc3ccccc3nc2C(C#N)C(=O)OC(C)C)CC1 (stereo not drawn)	?	?	60	2.1µM*	?	1.9µM*
Cc1cc(N2CCC(C(=O)NC3CCCCC3)CC2)nc(-c2ccccc2)n1	-4%	6%	-15	?	-7%	-8%
Cc1ccc(CN2C(=O)c3ccccc3CC2(C)C(=O)NC2CCCCC2)cc1 (stereo not drawn)	·	·	34	·	-9%[46.1 µM]	·
COc1ccccc1Nc1nnc(SCc2cc(=O)n3ccsc3n2)s1	9%	?	-22	4.7µM*	?	?
